How the values were obtained:
Assay in all cases: PBM binding z-score (relative to random genomic background probes); higher = stronger binding; sequences stand for … in GC…GCGATTGACAGCGTAGAATGAAGG
[1] = system: RARb homodimer (NR concentration 270 nM)
Method in brief: (§1)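 Scanned fluorescence from custom Agilent 4×180K protein-binding microarrays was regression-normalized. Binding z-scores use random background probes as reference. Ligand-free nuclear receptor dimers were incubated on the arrays for 1 h and detected with antibodies against each partner (one per run).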

[2] = system: RARg:RXRa (NR concentration 270 nM, RXRa partner concentration 90 nM)
Method in brief: as §1

[3] = system: RARg homodimer (NR concentration 270 nM)
Method in brief: as §1

[4] = system: RXRa DBDmut IVT, anti-RXR (DBD mutation: RXRa K156A/R161A, NR concentration 90 nM)
Method in brief: as §1

[5] = system: RXRa homodimer (NR concentration 180 nM)
Method in brief: as §1

[6] = system: THRa:RXRa (NR concentration 90 nM, RXRa partner concentration 90 nM)
Method in brief: as §1

[7] = system: THRa homodimer (NR concentration 90 nM)
Method in brief: as §1

[8] = system: VDR:RXRa (NR concentration 270 nM, RXRa partner concentration 90 nM)
Method in brief: as §1

[9] = system: VDR homodimer (NR concentration 270 nM)
Method in brief: as §1

| Sequence | PBM binding z-score [1] | PBM binding z-score [2] | PBM binding z-score [3] | PBM binding z-score [4] | PBM binding z-score [5] | PBM binding z-score [6] | PBM binding z-score [7] | PBM binding z-score [8] | PBM binding z-score [9] |
| --- | --- | --- | --- | --- | --- | --- | --- | --- | --- |
| ATCTCTAGGTAAAGATAGTTCAGTGTATGCAAAT | 1.22 | 0.725 | 0.952 | 0.412 | 0.465 | 1.05 | 0.467 | 0.93 | 0.96 |
| GCTAGATGGTCAGTAAAAGGTCACACACCGGTCG | 5.31 | 5.52 | 4.87 | 0.182 | 5.18 | 3.69 | 1.89 | 3.91 | 1.57 |
| GCTGCTAGGTCAGGTTGGTGAGCTAACGGGTACG | 2.33 | 2.37 | 3.34 | 0.361 | 1.05 | 1.76 | 0.218 | 0.141 | 0.0347 |
| CATACAGGGTCAGCTAGGCCAGAGTAGGGACGGC | 3.14 | 4.44 | 4.26 | 1.44 | 4.42 | 3.1 | 0.753 | 3.8 | 1.32 |
| TTGAGTAGGTTAGGGGCATTCAGAATGGCGTCGA | 1.7 | 0.491 | 0.689 | 0.378 | 0.569 | 1.14 | 1.29 | 0.889 | 1.51 |
| CTACCAAGGTGATCAAGGTCGTTGATTACTATTC | 1.47 | 0.906 | 0.808 | 1.42 | 1.11 | 2.71 | 1.55 | 5.3 | 2.33 |
| TCATATTGGTAATACAGGTGAAAGTCGGCATCTA | 0.667 | 0.388 | 0.332 | 1.69 | 0.917 | 0.669 | 0.437 | 1.12 | 0.279 |
| TGTGAAAGTTCAAAGGTAACGTAAGTATCCACAC | 3.75 | 5.88 | 5.56 | 4.17 | 7 | 3.13 | 0.137 | 4.88 | 3.9 |
| AGAATGAGGTTATACGTAGATCAGGGCAGAAAGT | 1.33 | 1.72 | 1.08 | 1.89 | 2.36 | 2.43 | 1.05 | 1.67 | 1.47 |
| ACAGACAGGTGATTGAAGGTAACTCAGCTGGACG | -0.184 | 0.204 | 0.419 | -0.0738 | 0.195 | 1.92 | -0.247 | -0.21 | -0.308 |
| CCTAGCAGGCCAATATGGGTCACTCAAGGCTTGA | 2.09 | 1.38 | 1.31 | -0.181 | 1.36 | 2.5 | -0.509 | 0.862 | -0.211 |
| AGAACGAGGGCACGCTGAGTTGATCGCAGAGTAG | 1.14 | 2.19 | 2.41 | 1.74 | 1.27 | 1.85 | -0.239 | 2.12 | 1.73 |
| CCTTACGGGTCACTGACAGGATATAGCATTTGGA | 2.9 | 4.97 | 4.62 | 1.76 | 5.05 | 2.62 | 0.268 | 3.36 | 0.961 |
| TCTCGGAGGACGCGAAAGGTCAGAGCTCGACATC | 4.26 | 4.31 | 4.12 | 0.446 | 4.2 | 3.01 | 0.235 | 2.8 | 0.581 |
| AGAATGAGGTTATTCAGATCAGGGAATTGCGGTC | 0.905 | 1.51 | 1.13 | 2.35 | 2.13 | 2.51 | 0.965 | 2.7 | 1.53 |
| GCTTGTAGATCAAGGTAAAGAAAGACTAAGCTAA | -0.851 | -0.145 | -0.335 | -0.256 | -0.197 | 0.48 | -0.807 | -0.118 | -0.505 |
| CGTCAAAGTCCAACTAAGGTAACGTAAAGCACGC | 1.43 | 0.748 | 1.4 | 1.14 | 0.261 | 3.44 | 1.91 | 0.393 | 0.579 |
| GCTAGCAGGCCATTTGGGTCACACAATGACGGGC | 1.93 | 1.23 | 1.48 | -0.0753 | 1.2 | 2.03 | 0.818 | 1.24 | 0.18 |
| TTACCAAGGTGAAGGTAGTTGATCCCTCTGTAGA | 0.8 | 0.328 | 0.323 | -0.443 | 0.761 | 1.84 | 0.575 | 0.0573 | -0.396 |
| CCAGACAGGTGAAAGGTAATTCAGTCTGGTACGC | 0.45 | 1.04 | 0.643 | -0.17 | 1.68 | 0.696 | -0.243 | 0.632 | -0.314 |
| CCTCAGAGGACAACAGGAGGTCAGAGCTGCCAGA | 3.94 | 4.09 | 4.83 | 1.36 | 2.06 | 2.79 | 0.791 | 2.34 | 1.29 |
| ATCTCTAGGTAACCAAGTTCACTGAATGCCGAAC | 2.26 | 1.55 | 1.41 | 1.74 | 1.36 | 2.34 | 1.27 | 5.34 | 3.34 |
| CTCCCAAGGTGAACAAGGTCGTTGATTACTATTC | 2.05 | 1.68 | 1.41 | 0.991 | 1.7 | 3.19 | 2.26 | 6.09 | 2.22 |
| AGTCAAAGTTCAGGACGAGGTAACGGAAAGCACG | 3.17 | 4.69 | 4.86 | 2.73 | 2.96 | 3.79 | 1.74 | 2.86 | 1.79 |

| Sequence | PBM binding z-score [1] | PBM binding z-score [2] | PBM binding z-score [3] | PBM binding z-score [4] | PBM binding z-score [5] | PBM binding z-score [6] | PBM binding z-score [7] | PBM binding z-score [8] | PBM binding z-score [9] |
| --- | --- | --- | --- | --- | --- | --- | --- | --- | --- |
| TCATATAGGTAAAAGGTTAAAGTCGGTGTGGTAA | 2.41 | 3.05 | 1.54 | 2.12 | 4.88 | 2.27 | 0.509 | 2.73 | 0.746 |
| CCTTACGGGTCACGAGGGTATAGCACGACGAGCG | 3.35 | 5.85 | 5.72 | 0.613 | 6.79 | 3.56 | 0.0461 | 5.04 | 1.29 |
| ATCTCTGGGTAACCAAGTTCAGTGAATGCCGAAC | 1.28 | 0.665 | 0.596 | 0.665 | 0.412 | 1.46 | 0.335 | 4.32 | 2.64 |
| CGATCTAGGTCATCCAGGACAGTGAATACATTGA | 3.01 | 4.03 | 4.66 | 2.18 | 2.71 | 3.78 | 2.35 | 4.67 | 2.06 |
| AGTCAGAGTTCAGGACGAGGTAACGTAAAGCACG | 2.72 | 4.62 | 4.28 | 3.5 | 3.59 | 3.79 | 1.53 | 3.77 | 3.75 |
| CTTTACGGGTCACTCCAGGTTATAGCATCGGAGT | 3.36 | 4.62 | 4.65 | 2.29 | 4.54 | 5.08 | 0.775 | 4.46 | 1.88 |
| GCGACTGGGGCAAAGCGGGTTACCATAAGGTTGG | 0.945 | 0.446 | 0.469 | -0.587 | 0.545 | 2.47 | 0.0771 | 0.145 | -0.483 |
| CCTACTGGGCCATCAGGTCATTCATATCAACGTT | 2.53 | 1.94 | 1.92 | 0.469 | 1.3 | 3.03 | 3.02 | 1.67 | 2.34 |
| CGACCTAGGTCATTGACAGGACAGTGAATAGTAA | 3.01 | 5.2 | 4.67 | 2.83 | 3.09 | 3.2 | 0.892 | 2.97 | 1.47 |
| ATCGAAAGGTCGACGAGGTGAATATACACCGTTT | 2.97 | 4.55 | 3.93 | 1.7 | 4.64 | 4.06 | 1.54 | 6.16 | 1.84 |
| CCTCGGAGGACAACAGGGGGTCAGAGCTGCCAGA | 3.52 | 4.25 | 3.49 | 0.19 | 3.24 | 3.27 | 1.04 | 3.17 | 1.28 |
| CGAACTAGGTCACGGACAGTGAATCTCCGCACGC | 3.36 | 5.11 | 5.73 | 1.82 | 3.99 | 3.53 | 2.1 | 2.74 | 0.814 |
| TAGCCTAGGTCAGATCGGCCCAGTATACGCTATA | 1.84 | 2.5 | 3.35 | -0.434 | 1.35 | 1.98 | -0.12 | 0.134 | -0.474 |
| GCAGACAGGTGAAACGCAGGTACCTCAGGGTGGC | -0.353 | 0.0657 | 0.145 | -0.949 | 0.343 | 0.295 | -0.722 | -0.756 | -0.935 |
| CGAGACAGGTGAGAAGGTAACTCAGCCTCGATTA | 0.319 | 0.434 | 0.338 | -0.6 | 0.212 | 0.0357 | -0.411 | -0.375 | -0.621 |
| GCTGCTAGGTCAACTGACGGTCAGCTAAAGCTCG | 4.31 | 6.76 | 5.94 | 1.64 | 3.33 | 3.21 | 0.993 | 1.88 | -0.00537 |
| CCGCCTAGGTCAGGGCCAGTATAGGAGGAACGTT | 2.62 | 2.86 | 3.33 | -0.193 | 1.74 | 2.2 | 0.59 | 0.294 | -0.22 |
| CTAGAAAGGTCGGTTGAGGTGAGTATACGGATAA | 2.53 | 2.76 | 2.97 | 1.01 | 2.5 | 4.81 | 1.71 | 2.4 | 1.05 |
| ATCTCTAGCTAAAAGTTCAGTGAATCCCGAGGAT | 2.38 | 1.43 | 1.84 | 0.736 | 0.493 | 0.457 | -0.0184 | 0.955 | 1.64 |
| CCTCGGAGGACAACAGGAGCTCAGAGCTGCCAGA | -0.211 | 0.18 | 0.813 | 0.0828 | -0.62 | 0.178 | -0.484 | -0.533 | -0.365 |
| ACTCAGAGGACAAAGGTCAGAGCTACGCCAGTGA | 4.56 | 6.51 | 5.89 | 1.84 | 6.06 | 3.44 | 0.705 | 3.62 | 1.43 |
| ACTAGCAGGCCACGTTTGGGTCACTCAAACAAAG | 1.91 | 2.05 | 1.58 | -0.109 | 0.813 | 2.64 | 1.28 | 0.312 | -0.0731 |
| AGAATGAGGTTATTAAGATGAGGGAATTGCGGTC | 0.734 | 1.15 | 0.922 | 1.9 | 1.87 | 2.08 | 0.746 | 1.15 | 1.16 |
| AGTCAAAGTTCACTAGGTAACTTAAGATTCAGCT | 3.53 | 4.86 | 5.58 | 4.13 | 3.94 | 2.03 | 0.269 | 3.88 | 3.85 |

Reference: the supplement of paper PMC6555819
